Data published in ChEMBL document CHEMBL3988442, “University of Dundee, Small-Polar-MMV Screening Library” (2021).
Hit rate of the full screen: of about 48,000 compounds, about 13,000 (27%) showed an effect of 50% or more. The list shows a part of the results.

tested on: Wolbachia pipientis; experiment: Anti-Wolbachia Cell-Based Screen; assay type: functional; design: scale not given: in the data most compounds retested in dose-response had high values; details: 5 µM

| Structure (SMILES) | Percent Effect [%] |
| --- | --- |
| CSCCC(=O)N1CCC(c2nnc(CN(C)CCO)n2C)CC1 | 26.9 |
| Cc1cc(CN(C)C(=O)c2cc(COc3ccccc3)[nH]n2)n[nH]1 | -16.83 |
| CCc1ccc2c(C3CN(S(C)(=O)=O)C3)ncn2c1 | 15.67 |
| O=C1CC(NCc2cnc(C3CCCCC3)nc2)CN1c1ccccc1 (configuration not stated) | -13.32 |
| COCC(=O)N1CCc2nc(NC(C)C)nc(NC(C)C)c2CC1 | 95.04 |
| CCCN(CCC)S(=O)(=O)NC(C)C(=O)N(C)C (configuration not stated) | -7.467 |
| O=S(=O)(NCCc1ccccc1C(F)(F)F)N1CCOCC1 | 96.69 |
| CC(=O)NCCCNCc1c(C)nn(CC(C)C)c1N(C)C | -6.238 |
| CCCc1nc(C)c(C(=O)NS(=O)(=O)c2ccc(C#N)cc2)s1 | 11.71 |
| Cc1ccc(NCc2ccc(C#N)cc2)cc1-n1cnnn1 | 10.93 |
| Cc1nc2c(c(N(C)CC3Cc4ccccc4CN3C)n1)CCNCC2 (configuration not stated) | -8.073 |
| Cc1ncnc(NC(CC(C)(C)C)c2cccnc2)c1C (configuration not stated) | -0.1537 |
| CN(CC1CCCCO1)c1nncc(-c2cccc(F)c2)n1 (configuration not stated) | -2.947 |
| Cc1nn(-c2ccccc2)c(C)c1CNC(=O)NC1CC(=O)N(C)C1 (configuration not stated) | 1.592 |
| COC(=O)c1sccc1S(=O)(=O)N1CCC(Oc2cccc(C)n2)CC1 | -4.236 |
| Cc1cc(C(=O)N2CCc3nc(N4CCCC4)nc(C)c3CC2)c(C)o1 | 102.5 |
| Cc1nc(C)n(CC2CCCN2Cc2cc(C)on2)n1 (configuration not stated) | -8.278 |
| CCCc1cc(=O)[nH]c(SCc2ccccn2)n1 | 119.2 |
| Cc1cccc(CN2CCC(NCC3CNc4cc(C)nn4C3)CC2)c1 (configuration not stated) | 17.46 |
| O=C(CCn1cccn1)NS(=O)(=O)N1CCCc2ccccc21 | -12.53 |
| C[C@@H]1CN(Cc2cc(C3CCCCC3)no2)CC[C@]1(C)O | 4.197 |
| COc1cc(CO)ccc1OCc1nc(C(C)C)no1 | -5.276 |
| CC(=O)c1cccc(NC(=O)COc2c(C)n(C)ccc2=O)c1 | 5.404 |

| Structure (SMILES) | Percent Effect [%] |
| --- | --- |
| Cc1c[nH]c(CN(C)C(=O)C2CC(=O)N(Cc3ccncc3)C2)n1 (configuration not stated) | -14.3 |
| Cc1cc(C[C@@H]2COC[C@@H]2NC(=O)CN2CCOC2=O)on1 | -12.63 |
| CC(=O)c1ccc(C(=O)N(C)Cc2nc(-c3ccccn3)no2)s1 | -11.07 |
| CC(O)CNC(=O)NCCCN1CCN(c2ncccn2)CC1 (configuration not stated) | -2.851 |
| CSCCC1c2nc[nH]c2CCN1Cc1ccccc1C(F)(F)F (configuration not stated) | -7.167 |
| CC[C@@]1(O)CCN(C(=O)CCSCc2ccc(F)cc2)C[C@H]1O | 8.229 |
| C[C@H]1CN(CC2CCOCC2)C[C@@]12CCN(Cc1cccnc1)C2=O.O=C(O)C(F)(F)F.O=C(O)C(F)(F)F | 107.6 |
| Cn1ccnc1CN1CCCN(C(=O)c2ccc3ccccc3c2)CC1 | 100.6 |
| COc1ccc(C)cc1CN1CCCC1c1noc(C2CC2)n1 (configuration not stated) | 18.68 |
| CC(C)N(Cc1cnn(C)c1)C(=O)c1ccnc(N(C)C)c1 | 14.77 |
| FC(F)(F)C1CCCn2c(CNCc3ccsc3)nnc21 (configuration not stated) | 5.709 |
| COCC(=O)NCc1cc(=O)n2c(n1)CN(Cc1cccs1)CCC2 | 97.08 |
| O=C(O)C(F)(F)F.O=C(O)C(F)(F)F.O=C(O)CN1CCC(F)(F)C2(CCN(c3ccccc3)C2)C1 (configuration not stated) | -5.23 |
| O=S(=O)(Nc1cnn(C2CCOCC2)c1)c1ccc2c(c1)CCO2 | -1.173 |
| Cc1cccc(-c2ccc(C(=O)NCC3CCOC3)c(=O)[nH]2)c1 (configuration not stated) | 2.342 |
| c1cc(CCN2CCCC2CN2CCCC2)ccn1 (configuration not stated) | 17.12 |
| COCCN1C[C@@H](C)[C@@]2(COCCN(C(=O)c3cccc(C)n3)C2)C1.O=C(O)C(F)(F)F.O=C(O)C(F)(F)F | -4.007 |
| Cc1csc(CN(C)C(=O)c2cccc(CCC(C)(C)O)c2)n1 | -10.56 |
| COCCC(=O)N1CCC2(CC1)CC(c1ccccc1)CN(C1CC1)C2 (configuration not stated) | -1.605 |
| CCN(CC)C(=O)CCCNC(=O)c1csc(NC2CC2)n1 | -10.76 |
| CSc1cc2c(cc1NC(=O)N(C)Cc1cnn(C)c1)OCCO2 | -6.777 |
| N#Cc1cccc(N2CCC(c3nccn3Cc3cscn3)CC2)n1 | 19.37 |
| CC(=O)N1CCCC1C(=O)NCCOc1cccc(F)c1 (configuration not stated) | 92.85 |

| Structure (SMILES) | Percent Effect [%] |
| --- | --- |
| Cl.O=C(Nc1nc2c(s1)CNCC2)C1CC1 | 114.1 |
| Cc1cc2nc(C(C)C)cc(NCCc3cccn3C)n2n1 | 113.2 |
| CC(=O)N1CCC2(CC1)c1ncc(-c3ccccc3)n1CCN2C | 98.56 |
| COc1ccc(NC(=O)C2OC(c3cccs3)=NN2C(C)=O)cc1 (configuration not stated) | 116.4 |
| Cc1ncccc1OC1(C(=O)NCCc2ccccn2)CCNCC1 | -3.101 |
| CCc1cc(NCc2cc(CC(C)C)on2)n2nccc2n1 | -11.32 |
| CCc1ccc(CN(C)C(=O)c2ccc(CSc3nnc[nH]3)o2)nc1 | -27.23 |
| Cc1nn(C)c(C)c1-c1cnc(CC2CCNC2)cn1 (configuration not stated) | 90.84 |
| CCS(=O)(=O)Nc1cnn(Cc2cccc(F)c2)c1 | 105.7 |
| CCc1ncc2c(n1)CN(C(=O)CNC(=O)c1ccccc1)C2 | 27.82 |
| CN(C)c1nccc(C2CCCCN2Cc2cnn3cccnc23)n1 (configuration not stated) | 74.52 |
| Cc1nc2c(c(N3CCCOCC3)n1)CCN(C(=O)N1CCCC1)CC2 | 0.8074 |
| CN1CCc2ccc(NCc3cscn3)cc2C1=O | 26.59 |
| CC(NC(=O)CCCc1nc(C(C)(C)C)no1)c1nnc2n1CCC2 (configuration not stated) | 7.07 |
| CNS(=O)(=O)CC(=O)N(Cc1c(F)cccc1Cl)C1CC1 | -9.118 |
| O=C(OCc1cc(=O)n2cc(Br)ccc2n1)c1ccc2c(c1)OCO2 | 110.5 |
| Cc1cc(C)n(C2CCCN(C(=O)Cn3ccc(=O)n(C)c3=O)C2)n1 (configuration not stated) | 5.694 |
| c1cc(CN2CCN(Cc3cscn3)CC2)cs1 | -0.1438 |
| COCc1noc(Cn2c(C)cc(C(F)(F)F)cc2=O)n1 | 123.4 |
| COc1cccc(-n2cc(CN(C)Cc3ccnc(C(C)C)n3)cn2)c1 | 92.54 |
| CC1CCN(S(=O)(=O)N2CCC(Oc3cnccn3)CC2)CC1 | 109.5 |
